PubChem BioAssay
Calls of active or inactive are those of the source. Unless noted, how the calls were made is not given here.

Experiments:
[1] = anti-His antibody binders, primary screen, artefact control for SMM control protein annotation, biochemical, small-molecule microarray, 635 nm fluorescence (AID 1128); details: anti-His Alexa647 antibody binding, higher = more signal;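 further: score merges feature fluorescence with signal-to-noise for each printed compound spot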
[2] = test system: Human papillomavirus type 1a E7 protein (residues 1-88); assay: HPV1a E7 small-molecule binders, primary screen, biochemical, small-molecule microarray, residues 1-88, 635 nm (AID 1129); details: small-molecule microarray binding, fluorescence 635 nm; higher = more signal
[3] = target: Focal adhesion kinase 1 (Homo sapiens) (UniProt Q05397); assay: small-molecule microarray binders of FAK, primary screen, biochemical, 635/667 nm fluorescence, BSA, DTT (AID 1130); details: PTK2 binding, 635 nm fluorescence, higher = more signal;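 further: composite of spot emission at 667 nm and signal to noise over triplicate slides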
[4] = test system: Fibrinogen (Alexa647-labelled); assay: fibrinogen binders on compound microarrays, profiling panel, artefact control for SMM control-protein annotation, biochemical, small-molecule microarray, 635/667 nm fluorescence (AID 1131); details: fibrinogen-A647 binding fluorescence, higher = more signal;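 further: z-score merges 667 nm fluorescence with per-spot signal-to-noise over triplicate slides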
[5] = target: Follistatin (Homo sapiens) (UniProt P19883); assay: follistatin binders on small-molecule microarrays, primary screen, biochemical, small-molecule microarray, 635/667 nm fluorescence (AID 1132); details: FST binding, 635 nm fluorescence, higher = more signal
[6] = target: Fibroblast growth factor 2 (Homo sapiens) (UniProt P09038); assay: FGF2 binders on small-molecule microarrays, primary screen, biochemical, small-molecule microarray, 635/667 nm fluorescence (AID 1133); details: small-molecule microarray binding, FGF2, fluorescence 635/667; higher = more signal
[7] = mitochondrial membrane potential change in A549 cells, profiling panel, cell-based, JC-1 fluorescence, basal, 24 h, 100 nL (AID 1138); details: higher = more signal;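 further: A549 lung adenocarcinoma cells under basal conditions with no added stimulus; test concentration not given here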
Lefty1 = Lefty1 binders on small-molecule microarrays, primary screen, biochemical, small-molecule microarray, 635/667 nm fluorescence (AID 1139); details: small-molecule microarray binding, fluorescence 635/667; higher = more signal
[8] = test system: wheat germ agglutinin (Triticum aestivum), Alexa647-labelled; assay: wheat germ agglutinin binders on compound microarrays, profiling panel, artefact control for SMM control-protein annotation, biochemical, small-molecule microarray, 635/667 nm fluorescence (AID 1140); details: WGA-A647 binding, 635 nm fluorescence, higher = more signal;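 further: score merges 667 nm feature emission with signal to noise over triplicate slides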
[9] = target: Luciferin 4-monooxygenase (Photinus pyralis) (UniProt P08659); assay: firefly luciferase enzyme inhibitors, primary screen, biochemical, luminescence, purified enzyme, 2006 set (AID 1141); details: SteadyGlo luminescence, 30 min, higher = more signal, called active from +8 up or from −8 down;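 further: cell-free assay with purified firefly luciferase at 100 ng per well in PBS; test concentration not given here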
[10] = test system: Wnt5a (protein binding on small-molecule microarray); assay: Wnt5a binders on small-molecule microarray, primary screen, biophysical, 635/667 nm fluorescence (AID 1142); details: 635 nm fluorescence, higher = more signal;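 further: fluorescence read at 667 nm with signal to noise per printed feature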
[11] = cell viability in Huh7 cells, primary screen, cytotoxicity control for HCV replication inhibitor project, CellTiter-Glo luminescence, basal, 48 h (AID 1143); details: Huh7 HCV replicon, higher = more signal, called active from +8 up or from −8 down;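 further: Huh7 hepatoma cells carrying a hepatitis C replication reporter with no stimulus; test concentration not given here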
[12] = P. aeruginosa biofilm formation inhibitors, primary screen, PAO1 strain, BacTiter-Glo luminescence, LB-PBS (AID 1144); details: 12 h, higher = more signal
[13] = CREB reporter modulators without forskolin, primary screen, cell-based, PC12, CRE-LacZ reporter, unstimulated (AID 1145); details: no forskolin, luminescence, 4.5 h, higher = more signal, called active from +8 up or from −8 down
[14] = CREB reporter modulators under forskolin, primary screen, cell-based, PC12, CRE-LacZ reporter, forskolin-stimulated (AID 1146); details: luminescence, 4.5 h, higher = more signal, called active from +8 up or from −8 down;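 further: PC12 cells with 6xCRE LacZ reporter stimulated by forskolin 10 µM; beta-galactosidase reporter signal reflecting CREB driven transcription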
[15] = target: Streptavidin (Streptomyces avidinii) (UniProt P22629); assay: streptavidin binders on small-molecule microarray, primary screen, artefact control for SMM compound annotation, biophysical, 635/667 nm fluorescence (AID 1147); details: streptavidin binding, higher = more signal;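 further: signal reflects streptavidin binding to arrayed compounds as a control protein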
[16] = small-molecule binders of probe aInhba, primary screen, biochemical, small-molecule microarray, 635/667 nm fluorescence (AID 1148); details: higher = more signal;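 further: score merges 667nm spot fluorescence with signal-to-noise for antibody binding to printed compounds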
Torsin-1A (Homo sapiens) [17] = target: Torsin-1A (Homo sapiens) (UniProt O14656); assay: torsin A binders from cell lysate, primary screen, small-molecule microarray, wild-type, 635/667 nm (AID 1149); details: COS7 hTOR1A-WT lysate, 635 nm fluorescence, higher = more signal
Torsin-1A (Homo sapiens) [18] = target: Torsin-1A (Homo sapiens) (UniProt O14656); assay: small-molecule binders of mutant TOR1A in lysate, primary screen, cell lysate, small-molecule microarray, COS7 lysate, 635/667 nm fluorescence (AID 1150); details: COS7 hTOR1A mutant lysate, 635 nm fluorescence, higher = more signal;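 further: score pools 667 nm emission and signal to noise measuring lysate protein binding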
[19] = test system: Sonic hedgehog protein (Shh); assay: small-molecule binders of Shh protein, primary screen, biochemical, small-molecule microarray, 635/667 nm fluorescence (AID 1151); details: small-molecule microarray binding, 635 nm fluorescence; higher = more signal;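 further: Shh protein binding to compounds spotted on small-molecule microarray slides; score combines spot fluorescence intensity with signal-to-noise across triplicate slides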

Sequence of Follistatin (Homo sapiens) (P19883 whole entry, looked up): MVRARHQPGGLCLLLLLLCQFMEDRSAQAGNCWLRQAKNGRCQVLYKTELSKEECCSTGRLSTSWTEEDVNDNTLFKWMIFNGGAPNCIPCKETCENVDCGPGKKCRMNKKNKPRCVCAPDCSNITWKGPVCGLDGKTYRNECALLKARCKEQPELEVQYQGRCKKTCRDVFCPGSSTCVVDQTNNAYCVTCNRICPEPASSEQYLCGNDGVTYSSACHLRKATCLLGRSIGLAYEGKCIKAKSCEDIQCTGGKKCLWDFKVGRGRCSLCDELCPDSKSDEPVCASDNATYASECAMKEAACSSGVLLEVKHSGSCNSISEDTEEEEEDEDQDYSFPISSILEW
Sequence of Streptavidin (Streptomyces avidinii) (P22629 whole entry, looked up): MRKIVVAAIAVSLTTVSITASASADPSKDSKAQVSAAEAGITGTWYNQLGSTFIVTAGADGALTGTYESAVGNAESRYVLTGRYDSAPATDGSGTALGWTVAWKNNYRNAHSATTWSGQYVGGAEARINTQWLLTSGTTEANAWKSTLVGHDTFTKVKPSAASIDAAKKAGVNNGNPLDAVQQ
Sequence of Luciferin 4-monooxygenase (Photinus pyralis) (P08659 whole entry, looked up): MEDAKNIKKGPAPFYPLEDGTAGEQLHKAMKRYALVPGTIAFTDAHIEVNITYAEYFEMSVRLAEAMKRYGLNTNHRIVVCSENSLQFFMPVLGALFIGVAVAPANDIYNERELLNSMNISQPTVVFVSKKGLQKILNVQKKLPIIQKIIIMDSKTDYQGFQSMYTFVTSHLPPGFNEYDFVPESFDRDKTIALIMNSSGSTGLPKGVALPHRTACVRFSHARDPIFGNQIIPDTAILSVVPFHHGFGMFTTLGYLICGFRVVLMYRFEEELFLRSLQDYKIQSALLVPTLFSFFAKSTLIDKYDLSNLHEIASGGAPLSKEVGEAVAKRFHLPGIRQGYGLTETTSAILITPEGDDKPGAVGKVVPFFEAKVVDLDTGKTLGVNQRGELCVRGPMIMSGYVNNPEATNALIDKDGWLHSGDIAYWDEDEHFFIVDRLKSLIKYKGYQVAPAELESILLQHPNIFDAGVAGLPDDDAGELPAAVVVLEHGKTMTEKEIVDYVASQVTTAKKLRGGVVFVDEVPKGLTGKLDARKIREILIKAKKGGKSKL
Sequence of Fibroblast growth factor 2 (Homo sapiens) (P09038 whole entry, looked up): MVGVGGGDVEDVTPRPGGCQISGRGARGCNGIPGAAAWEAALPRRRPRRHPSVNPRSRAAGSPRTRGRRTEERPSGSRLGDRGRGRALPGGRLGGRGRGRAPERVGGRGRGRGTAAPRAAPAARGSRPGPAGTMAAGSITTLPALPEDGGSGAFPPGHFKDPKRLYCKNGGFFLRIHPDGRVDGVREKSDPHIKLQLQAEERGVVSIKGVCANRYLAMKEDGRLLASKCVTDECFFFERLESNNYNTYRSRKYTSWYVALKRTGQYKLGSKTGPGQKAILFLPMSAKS
Sequence of Focal adhesion kinase 1 (Homo sapiens) (Q05397 whole entry, looked up): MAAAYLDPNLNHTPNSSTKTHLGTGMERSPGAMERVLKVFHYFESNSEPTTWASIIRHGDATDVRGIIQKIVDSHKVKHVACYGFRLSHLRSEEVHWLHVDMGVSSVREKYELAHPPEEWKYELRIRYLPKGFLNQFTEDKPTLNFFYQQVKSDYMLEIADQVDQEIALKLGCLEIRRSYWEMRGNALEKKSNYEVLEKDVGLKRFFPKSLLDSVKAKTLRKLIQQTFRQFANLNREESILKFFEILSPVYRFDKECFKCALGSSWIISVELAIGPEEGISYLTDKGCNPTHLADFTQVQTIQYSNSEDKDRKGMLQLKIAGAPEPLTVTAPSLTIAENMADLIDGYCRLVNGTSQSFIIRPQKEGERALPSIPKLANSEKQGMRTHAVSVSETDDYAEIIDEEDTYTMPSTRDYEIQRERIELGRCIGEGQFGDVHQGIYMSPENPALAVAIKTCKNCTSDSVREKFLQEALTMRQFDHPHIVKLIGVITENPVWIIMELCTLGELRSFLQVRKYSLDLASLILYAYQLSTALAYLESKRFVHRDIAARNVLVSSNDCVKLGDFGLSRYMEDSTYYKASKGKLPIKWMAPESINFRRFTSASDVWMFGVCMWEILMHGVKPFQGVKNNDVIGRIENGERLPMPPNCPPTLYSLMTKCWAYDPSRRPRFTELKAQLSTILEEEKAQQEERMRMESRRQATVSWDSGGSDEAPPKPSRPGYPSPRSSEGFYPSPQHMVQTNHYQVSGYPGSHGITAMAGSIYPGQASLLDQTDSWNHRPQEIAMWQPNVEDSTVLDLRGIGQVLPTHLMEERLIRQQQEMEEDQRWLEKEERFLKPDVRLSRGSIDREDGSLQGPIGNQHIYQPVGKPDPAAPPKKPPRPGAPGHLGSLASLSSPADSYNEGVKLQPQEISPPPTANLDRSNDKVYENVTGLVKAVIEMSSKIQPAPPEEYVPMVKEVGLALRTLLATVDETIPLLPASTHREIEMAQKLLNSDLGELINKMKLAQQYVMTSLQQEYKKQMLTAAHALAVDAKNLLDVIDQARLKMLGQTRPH
Sequence of Torsin-1A (Homo sapiens) (O14656 whole entry, looked up): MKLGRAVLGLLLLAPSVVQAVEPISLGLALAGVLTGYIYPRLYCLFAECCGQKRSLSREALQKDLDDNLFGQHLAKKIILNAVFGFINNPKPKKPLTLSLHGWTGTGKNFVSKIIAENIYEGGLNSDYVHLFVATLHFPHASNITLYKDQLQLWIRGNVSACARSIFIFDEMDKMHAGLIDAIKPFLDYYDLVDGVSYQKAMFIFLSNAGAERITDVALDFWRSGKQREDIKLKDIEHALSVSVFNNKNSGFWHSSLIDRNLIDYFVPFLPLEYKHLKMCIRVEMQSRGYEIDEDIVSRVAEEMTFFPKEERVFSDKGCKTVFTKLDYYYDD

Structure (SMILES)	composite z-score [1]	composite z-score [2]	composite z-score [3]	composite z-score [4]	composite z-score [5]	composite z-score [6]	z-score [7]	composite z-score (Lefty1)	composite z-score [8]	z-score [9]	composite z-score [10]	z-score [11]	z-score [12]	z-score [13]	z-score [14]	composite z-score [15]	composite z-score [16]	composite z-score (Torsin-1A (Homo sapiens) [17])	composite z-score (Torsin-1A (Homo sapiens) [18])	composite z-score [19]
CC(C)N1C(=O)C[C@@](C(=O)NCCCN(C)C)(c2ccc([N+](=O)[O-])cc2)[C@H]1c1ccc(CO)cc1	-0.616	-0.605	-0.519	0.47	0.316	0.875	-0.488	-0.0831	-0.0539	-0.287 (inactive)	-0.0942	-1.38 (inactive)	0.574 (inactive)	0.764 (inactive)	0.0255 (inactive)	-0.36	-0.157	-0.0639	0.46	0.249
C=CCOC(=O)[C@H]1[C@@H]2C(=O)O[C@@H](c3ccccc3)[C@@H](c3ccccc3)N2[C@@H](c2ccc(OCCOC(=O)[C@H]3C[C@H]4C(=O)N[C@@H](CCCCNC(C)=O)C(=O)N4[C@H]3c3ccc(O)cc3)cc2)[C@]12C(=O)Nc1ccccc12	2.7	1.12	0.765	0.732	1.4	1.63	-1.16	1.1	0.538	-2.37 (inactive)	0.228	-1.59 (inactive)	-1.57 (inactive)	0.147 (inactive)	-0.542 (inactive)	-0.292	-0.146	0.757	0.835	1.75
C=C(/C(=C/C[C@H](OC(C)=O)c1ccccc1OCCO)c1cc(C(=O)OC)ccc1OC)C(C)C	2.68	0.278	-0.164	0.0823	0.494	0.428	-0.139	0.501	0.151	-0.475 (inactive)	0.608	-3.44 (inactive)	0.48 (inactive)	13.6 (active)	-0.556 (inactive)	-1.06	0.0906	0.356	1.53	1.4
C=CCN1Cc2ccccc2[C@H]2OC(c3ccc(OCCCO)cc3)=N[C@@]2(CC=C)C1=O	2.47	1.23	1.12	0.59	1.54	1.87	1.33	0.834	0.619	-0.107 (inactive)	1.07	-3.16 (inactive)	-0.746 (inactive)	0.0594 (inactive)	-1.58 (inactive)	0.998	0.268	1.08	0.475	1.91
CC(C)(C)OC(=O)CC[C@]1(C(=O)NCC(O)CO)N=C(c2ccc(OCCCO)cc2)O[C@H]1c1ccccc1 (stereo not given in full)	0.872	0.937	-0.216	0.118	-0.786	-0.494	0.0908	-1.71	0.94	-1 (inactive)	0.167	-4.48 (inactive)	-1.56 (inactive)	-0.356 (inactive)	-0.729 (inactive)	0.291	0.0391	0.709	1.6	-1.56
CC(C)N1CC=CC23O[C@@H]4C=CCOC(=O)[C@@H]4[C@H]2C(=O)N(CCCO)[C@@H]3C1=O (stereo not given in full)	1.59	0.672	1.01	-1.14	-0.0511	-0.849	-0.384	-0.133	-0.17	-3.85 (inactive)	-0.26	-5.24 (inactive)	-2.47 (inactive)	-1.31 (inactive)	-0.931 (inactive)	-0.941	-0.182	1.12	0.874	-0.182
COc1ccc([Si](C)(C)[C@@H]2[C@@H](CC(=O)N(CCO)Cc3ccccc3)O[C@]3(C(=O)N(c4ccccc4)c4ccccc43)[C@H]2C)cc1	1.13	1.14	0.437	0.874	1.07	0.716	0.0115	1.29	0.291	0.293 (inactive)	0.272	-7.08 (inactive)	-0.334 (inactive)	7.53 (inactive)	-2.26 (inactive)	0.675	-0.125	0.555	0.3	1.17
O=C1N(Cc2ccccc2)Cc2ccccc2[C@@H]2OC(c3ccc(OCCCO)cc3)=N[C@]12CCS(=O)(=O)c1ccccc1	0.624	1.19	0.389	0.768	0.953	1.4	-0.461	-0.0333	1.04	-0.929 (inactive)	0.534	-2.33 (inactive)	0.245 (inactive)	3.78 (inactive)	-0.832 (inactive)	0.379	0.0742	0.529	0.489	1.42
CC1=C[C@@]2(CO)C(=O)[C@]3(CO3)[C@@H]1[C@H]1[C@]2(C)C=C(CO)C(=O)[C@]12CO2	0.0455	-0.0634	0.206	-0.403	0.443	0.165	0.173	0.381	0.207	0.538 (inactive)	0.129	-0.0354 (inactive)	-0.108 (inactive)	0.314 (inactive)	1.51 (inactive)	0.006	-0.103	0.145	0.171	0.265
COC(=O)[C@@]1(Cc2ccccc2)[C@@H]2C(=CC(=O)[C@H]2CC(=O)C(=O)N(C)C)CN1C(=O)c1ccccc1	2.15	1.25	0.745	0.0523	0.324	-0.147	-0.312	-0.271	0.407	-21 (active)	0.117	-2.86 (inactive)	0.421 (inactive)	0.0075 (inactive)	0.087 (inactive)	-0.0043	0.308	0.2	0.239	-0.2
CN1C(=O)C2C=CC(C(O)c3ccc(F)cc3)N(Nc3ccccc3)C2C1=O (stereo not given)	2.27	1.14	1.04	0.802	0.576	-0.319	-0.575	0.253	0.0088	-0.112 (inactive)	-0.126	0.457 (inactive)	-0.293 (inactive)	0.0535 (inactive)	0.754 (inactive)	0.473	0.203	-0.319	0.363	0.137
COc1ccc(NC(=O)O[C@H]2[C@H](OC(=O)Nc3ccccc3)[C@H](OC(=O)Nc3ccccc3)[C@@H](OC)O[C@@H]2CO)cc1	1.65	1.19	0.709	0.284	1.35	1.45	0.732	0.735	0.98	-0.128 (inactive)	1.14	-4.38 (inactive)	0.643 (inactive)	0.204 (inactive)	-1.05 (inactive)	0.0994	0.398	0.97	1.1	1.44
COc1cc2c(cc1OC)CN(C(=O)[C@@H]1[C@H]3C(=O)O[C@H](c4ccccc4)[C@H](c4ccccc4)N3[C@H](c3ccc(OCCO)cc3)[C@@]13C(=O)Nc1ccccc13)CC2	1.04	1.25	0.164	0.971	1.31	1.26	-0.957	1.19	1.3	-1.65 (inactive)	0.758	-1.06 (inactive)	-1.46 (inactive)	0.829 (inactive)	-0.437 (inactive)	0.607	0.188	1.06	0.858	1.93
CCC(CC)C(O)C1C=CC2C(=O)N(c3ccccc3)C(=O)C2N1Nc1ccc(C(C)C)cc1 (stereo not given)	0.489	1.22	0.902	0.978	1.01	0.524	-0.202	0.0342	1.08	-1.58 (inactive)	0.578	-0.382 (inactive)	-0.0181 (inactive)	-0.136 (inactive)	-0.156 (inactive)	0.792	-0.0021	0.393	0.41	-0.0854
CN(C)C(=O)[C@]1(CCS(=O)(=O)c2ccccc2)N=C(c2ccc(OCCCO)cc2)O[C@@H]1c1ccccc1N=[N+]=[N-]	1.21	1.27	1.46	1.02	1.44	0.943	1.08	0.762	0.941	-12.3 (active)	0.758	-2.79 (inactive)	0.0474 (inactive)	1.92 (inactive)	-0.977 (inactive)	2.06	0.246	1.42	1.78	0.605
COc1ccc([Si](C)(C)[C@@H]2[C@@H](CC(=O)N(CCO)Cc3ccccc3)O[C@]3(C(=O)N(Cc4cccc(N5CCOC5=O)c4)c4ccccc43)[C@H]2C)cc1	1.78	1.13	0.139	0.732	0.583	0.393	-0.154	0.899	0.717	0.229 (inactive)	-0.129	-5.47 (inactive)	-0.122 (inactive)	0.748 (inactive)	-0.62 (inactive)	-0.121	-0.176	0.787	0.347	1.52
O=C1NC(=O)C2C1C=CC(C(O)CCc1ccccc1)N2Nc1ccc(Cl)cc1Cl (stereo not given)	0.371	1.18	1.11	0.363	0.0611	-0.83	-0.267	-0.556	1.07	0.369 (inactive)	0.564	-0.149 (inactive)	0.0136 (inactive)	0.243 (inactive)	0.0662 (inactive)	0.209	-0.0581	0.689	1.36	-0.625
CN1C(=O)C2C=CC(C(O)c3cccc(O)c3)N(Nc3ccccc3)C2C1=O (stereo not given)	0.71	0.545	0.214	0.441	0.214	-0.191	1.19	0.152	0.275	0.991 (inactive)	0.0652	0.656 (inactive)	0.373 (inactive)	0.0501 (inactive)	0.233 (inactive)	-0.404	0.142	-0.379	0.548	-0.128
O[C@@H](Cc1ccccc1)[C@@H](/C=C/C1CC1)N(CC#Cc1ccccc1)Cc1cccc(Cl)c1	-0.156	-0.429	-0.0816	-0.6	-1.19	-1.43	0.513	-0.954	0.197	0.466 (inactive)	-0.501	-1.09 (inactive)	-0.94 (inactive)	2.04 (inactive)	-0.295 (inactive)	-0.679	-0.302	-0.662	-0.976	-1.03
